Most compounds without a hit are left out; they make up all but 3.9% or so of the library.
BoNT A protease: BoNT/A light chain protease inhibitors, primary screen, biochemical, flow cytometry, MLPCN library. Botulinum neurotoxin type A light chain protease (Clostridium botulinum A str. ATCC 3502). multiplex microsphere protease substrate cleavage. inhibition, % at 10 µM. 360,000 tested, 0.17% active; further: plate controls were buffer without enzyme for full effect and enzyme alone for no effect
Autofluor counter: compound fluorescence in toxin protease inhibitor counterscreen | fluorescence intensity (test concentration not listed) | compound autofluorescence counterscreen, microsphere flow cytometry; active compounds read high | 360,000 tested, 3.1% active | AID 624483; in the data active means fluorescence intensity above about 16000; inconclusive means no clear call, values can overlap the other calls
Anthrax LF prot: Bacillus anthracis LF protease inhibitors, primary screen, biochemical, multiplex microsphere, MLPCN library; inhibition, % at 10 µM; 360,000 tested, 0.12% active; Lethal factor (Bacillus anthracis), P15917; multiplex microsphere protease cleavage assay; further: plate controls were buffer without enzyme for full effect and enzyme alone for no effect
BoNT F protease: BoNT/F light chain protease inhibitors, primary screen, biochemical, flow cytometry, MLPCN library | Multiplex microsphere protease cleavage assay | inhibition, % at 10 µM | 360,000 tested, 0.22% active; in the data active means inhibition above about 35%, passing the limit was not always enough; inconclusive means no clear call, values can overlap the other calls; further: plate controls were buffer without enzyme for full effect and enzyme alone for no effect
VHR inh abs: VHR1 phosphatase inhibitors, primary screen, biochemical, absorbance, uHTS; recombinant VHR phosphatase, pNPP absorbance; Dual specificity protein phosphatase 3 (Homo sapiens), P51452; 290,000 tested, 0.52% active; inhibition, % at 13.3 µM; in the data active means inhibition above about 50%
Target sequence (P51452 whole entry, looked up): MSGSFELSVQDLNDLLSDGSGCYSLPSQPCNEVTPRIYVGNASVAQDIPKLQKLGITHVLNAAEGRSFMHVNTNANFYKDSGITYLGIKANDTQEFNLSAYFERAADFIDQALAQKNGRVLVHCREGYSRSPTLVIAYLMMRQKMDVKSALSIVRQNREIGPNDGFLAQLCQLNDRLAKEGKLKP
3CLpro inhibitor: SARS-CoV 3CLpro protease inhibitors, primary screen, biochemical, quenched FRET | 290,000 tested, 0.14% active | Replicase polyprotein 1ab (Severe acute respiratory syndrome coronavirus), P0C6X7 | recombinant SARS-CoV 3CLpro, quenched FRET peptide cleavage | inhibition, % at 6 µM; in the data active means inhibition above about 12%
* = called active by the depositor; u = inconclusive; x = no result shown. Unless noted, no stated cut-off is given here; in the data, active means inhibition above about 30%; inconclusive means no clear call, values can overlap the other calls; inactive means below that.

SMILES	BoNT A protease	Autofluor counter	Anthrax LF prot	BoNT F protease	VHR inh abs	3CLpro inhibitor
COC(=O)C1=C(C)NC(=S)NC1c1ccc(-c2cc(Cl)ccc2Cl)o1 (stereo not drawn)	1	5208	-6	0	-4	2
Cc1oc2ccccc2c1-c1cn2c(n1)SCC2	u	23992*	-5	-5	-8	2
CN(C)/C=C/C1=C([N+](=O)[O-])C(c2cccc([N+](=O)[O-])c2)NC(=O)N1 (stereo not drawn)	-1	5783	8	-8	15	-2
COc1ccc(NC(=O)C2(C)Cc3c(-c4cccc(C(N)=O)c4)ccnc3O2)cn1 (stereo not drawn)	0	3255	-5	0	x	x
CC(C)(C)c1ccc(C(=O)N2CCC(C(=O)NCC3CCCO3)CC2)cc1 (stereo not drawn)	1	22225*	-3	2	-12	-4
Cc1ccc(S(=O)(=O)NCCC2=CCCCC2)cc1	0	u	2	-5	x	x
OC(CSc1c(Cl)cccc1Cl)CN1CCN(c2ccccc2F)CC1 (stereo not drawn)	0	20273*	-2	-6	11	11
Cc1ccc2[nH]c(=O)c(CN(CC3COCCO3)C(=O)Nc3ccccc3F)cc2c1 (stereo not drawn)	0	3555	7	0	-5	4
O=C(c1ccccc1)c1ccc(O)cc1O	-1	4936	3	0	28	-7
O=C(NCc1cccs1)c1csc(COCCO)n1	0	3896	-2	-5	x	x
O=C(O)c1cc(-c2ccccn2)n[nH]1	1	22786*	1	1	28	0
CC(=O)Nc1ccc(Nc2ncnc3c2cnn3-c2ccccc2)cc1	u	23123*	2	-2	7	-3
Cc1ccccc1-c1noc(N)c1C#N	-1	23456*	0	-5	23	-2
Clc1c(-c2ccccc2)nc2ccccn12	-2	2937	13	u	15	2
COc1cc(/C=C/C(=O)OCC(=O)NC2CCCCCCC2)ccc1O	-1	3990	6	1	x	x
COC(=O)C1CC(O)C(O)C(O)C1 (stereo not drawn)	0	4055	-11	-7	x	x
COCCCn1c(SCc2ccc(OC)cc2)nc2cc(OC)c(OC)cc2c1=N	-1	23040*	-2	-3	29	3
Cc1ccccc1CSCCNC(=O)CSCc1ccc([N+](=O)[O-])cc1	u	21363*	-3	0	20	0
Cc1nn(CC(=O)NNC(=S)Nc2ccccc2)c(C)c1[N+](=O)[O-]	-1	21125*	1	1	0	-1
Cc1ccc(N2CC(C(=O)Nc3nnc(C(C)C)s3)CC2=O)cc1 (stereo not drawn)	1	22336*	2	2	13	1
Cc1ccc(-n2ncc3c2CC(C)(C)CC3NC(=O)c2c(C)noc2C)cc1 (stereo not drawn)	2	4306	2	10	-6	2
O=C(O)c1ccc(Sc2nnc(-c3cccc(Br)c3)o2)c([N+](=O)[O-])c1	u	22792*	-3	-3	31	6
CCCN(CC(=O)Nc1ccccc1C)C(=O)/C=C/c1ccc(S(=O)(=O)N2CCCCCC2)cc1	2	5653	-2	7	x	x
COC(=O)C1=C(O)C(C(=O)OC)C(c2ccc(C)cc2)C(C#N)(C#N)C1c1ccc(C)cc1 (stereo not drawn)	-9	22296*	1	-12	4	-1
CCN(CC)S(=O)(=O)c1cccc(NC(=O)C2SC(=Nc3ccc(C)cc3C)C(C(=O)NCC3CCCO3)=C2N)c1 (stereo not drawn)	0	23589*	-1	-5	-36	3
SMILES	BoNT A protease	Autofluor counter	Anthrax LF prot	BoNT F protease	VHR inh abs	3CLpro inhibitor
CN(C)C(CNc1ccc(S(C)(=O)=O)cc1[N+](=O)[O-])Cc1ccccc1 (stereo not drawn)	2	4229	-3	0	56*	-4
CCC(=O)N(Cc1ccc(C)cc1)Cc1cc2cc3c(cc2[nH]c1=O)OCO3	-2	23631*	-3	-2	11	-3
O=C(Nc1ccc2c(c1)nc1n2CCOC1)C1CCCCC1	1	8237	-2	-4	29	0
CCN(CC)S(=O)(=O)c1ccc(C)c(NS(=O)(=O)c2cc(/C=C/C(=O)O)cc(OC)c2OC)c1	0	3880	-5	-2	15	-4
Cc1nn(C)c(C)c1S(=O)(=O)N(CC(=O)N1CCc2ccccc21)c1ccc(C(C)C)cc1	-1	5726	5	0	50*	2
COc1ccc(C(=O)CSc2nnc(C3CC3)n2N)cc1	u	22665*	1	0	27	0
COc1ccc(C2=NOC(C(=O)NCCN3CCOCC3)C2)cc1 (stereo not drawn)	-2	21268*	0	0	14	1

Screening results: PubChem BioAssay, several laboratories
